MPTP block: inhibitors of mitochondrial permeability transition pore | AID 602449 | isolated mouse mitochondria, Ca2+ swelling absorbance, 30 min | inhibition, % at 10 µM | 360,000 tested, 1.4% active;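 active = inhibition of 50% or more, scaled per plate between neutral and stimulator controls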;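 note: 0% = DMSO wells given calcium and 100% = 1 mM EGTA wells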
Platelet DG rel: platelet dense granule release activity; human platelet-rich plasma, SFLLRN dense granule ATP release, luminescence; 300,000 tested, 0.22% active; inhibition, %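 (compounds screened at 7.5 µM in platelet-rich plasma)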;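 active = mean replicate score, as percent of positive control, at or above 50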
HSF-1 act: increases HSF-1 driven luciferase reporter signal. NIH3T3-HGL HSF-1 luciferase reporter, MG132, 8 h; 100% = twice DMSO control signal. activation, % at 9 µM. 300,000 tested, 1.7% active. AID 504408;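 active = mean replicate activation of at least 50% with a set share of replicates each reaching 50%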;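 note: 0% = median of the neutral control wells and 100% = twice that signal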
HSF1 inh: HSF1 inhibition. NIH3T3-HGL HSE-luciferase, MG132-induced, luminescence 8 h; stronger effect = lower value. activity change, negative = inhibition, % at 7.5 µM (by protocol). 300,000 tested, 0.77% active. AID 2098;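 active = more than half of replicate wells show activity change below -50%, luminescence cut by over half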;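 note: luciferase reports HSF-1 transcriptional activity via heat shock element; 0% = median of DMSO wells and -100% = zero luminescence signal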
dFosB activator: activators of mouse delta FosB homodimer; P13346; purified delta FosB, TAMRA-CDK5 oligo fluorescence polarization; percent of positive-control signal above neutral wells; activation, % at 25 µM; 340,000 tested, 0.99% active;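 active = mean activation above about 17%, with every replicate also reaching it, limit read from the data, passing the limit was not always enough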
Target sequence (P13346 whole entry, looked up): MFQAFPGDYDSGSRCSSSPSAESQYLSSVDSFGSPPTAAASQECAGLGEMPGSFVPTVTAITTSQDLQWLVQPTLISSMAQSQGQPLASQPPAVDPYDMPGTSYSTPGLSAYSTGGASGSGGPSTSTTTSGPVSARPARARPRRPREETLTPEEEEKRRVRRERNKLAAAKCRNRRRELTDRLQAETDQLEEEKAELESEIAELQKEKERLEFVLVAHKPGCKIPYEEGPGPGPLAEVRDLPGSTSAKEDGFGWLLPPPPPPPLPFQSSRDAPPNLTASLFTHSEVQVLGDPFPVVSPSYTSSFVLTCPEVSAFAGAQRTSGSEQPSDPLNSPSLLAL
HSP90 refold inh: blocks HSP90-mediated luciferase refolding in reticulocyte lysate. Rabbit reticulocyte lysate, luciferase refolding luminescence, 3 h. inhibition, % at 5.6 µM. 290,000 tested, 0.91% active. AID 1789;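 active = inhibition above the screen-wide mean plus 3 SD, computed separately per campaign, cut at about 16% in these data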;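 note: 0% = DMSO wells and 100% = 60 µM geldanamycin wells; inhibitors lower the luminescence because luciferase stays unfolded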
HSP90 inh confirm: HSP90 inhibition, confirmation assay | shares compounds with HSP90 refold inh | rabbit reticulocyte lysate, luciferase refolding luminescence, 3 h | inhibition, % at 5.9 µM | 2,300 tested, 64% active | AID 1846; in the data active = inhibition above about 18%;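 note: 0% = vehicle wells and 100% = reference inhibitor wells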
luciferase ctr: blocks native firefly luciferase in HSP90 counter-screen | shares compounds with HSP90 refold inh | purified native firefly luciferase, luminescence | inhibition, % at 5.9 µM | 2,300 tested, 48% active;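 active = inhibition above the mean inhibition of all tested sample wells plus 3 SD, cut at about 10% in these data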;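 note: 0% = DMSO with luciferase and 100% = wells lacking luciferase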
* hit, by the source's call; u = inconclusive; x = no result given. Only some compounds are listed: those with a hit (about 4.9% of all), similar ones and a draw of the others.

SMILES | MPTP block | Platelet DG rel | HSF-1 act | HSF1 inh | dFosB activator | HSP90 refold inh | HSP90 inh confirm | luciferase ctr
C=CCN(c1ccccc1)S(=O)(=O)c1cccc(C(=O)NCC(c2ccc(OC)cc2)N2CCCCC2)c1 (configuration not stated) | 33 | x | x | x | u | x | x | x
CSc1nc(NCc2ccco2)c2ccccc2n1 | 0 | 9 | -16 | 2 | -13 | 6 | x | x
CCOC(=O)c1c(C)[nH]c(C2=NNC(=NC3CC3)SC2)c1C | -3 | -3 | -1 | -2 | -10 | 55* | 84* | 75*
O=C(c1cc(-c2ccccc2)on1)N1CCCCCC1 | 0 | -6 | u | 38 | 2 | 14 | x | x
Cc1ccc2cc(NC(=O)c3ccccc3)ccc2n1 | 0 | 5 | 38 | 24 | -20 | 18* | 15 | -3
Nc1ncc2c(n1)-c1ccoc1CC2 | 0 | x | -14 | 4 | -2 | 0 | x | x
CS(=O)(=O)N(CC(=O)Nc1ccccc1C(=O)N1CCCC1)c1ccccc1Br | -2 | 2 | -11 | -6 | -6 | 0 | x | x
CC(C)CNC(=O)c1cc(-c2ccc3c(c2)OCO3)on1 | 2 | 4 | 7 | 24 | 1 | 31* | 38* | 24*
COCC(C)n1c(C)cc(C(=O)COC(=O)c2n[nH]c3ccccc23)c1C (configuration not stated) | -2 | -6 | -59 | -53* | -3 | 47* | 48* | 45*
CC1(C(=O)NS(=O)(=O)c2cccc(Cl)c2)CCN1C(=O)COc1ccc(Cl)cc1 (configuration not stated) | 0 | x | x | x | x | x | x | x
O=C(CSc1nnc(-c2ccccc2)c(-c2ccccc2)n1)N1CCc2ccccc21 | 1 | -2 | 130* | 78 | -10 | -1 | x | x
Cc1ccc(C(=O)NCCn2cc(SCC(=O)Nc3cc(C)on3)c3ccccc32)cc1 | 2 | 1 | -44 | -39 | 2 | 29* | 31* | 7
c1ccc(-n2cnc3cc(NCc4cccs4)ccc32)cc1 | -4 | -2 | -69 | -67* | -10 | 51* | 63* | 61*
COc1ccccc1Nc1nc(-c2sc(NC(=O)C(C)(C)C)nc2C)cs1 | 0 | 0 | 5 | 1 | -4 | 2 | x | x
Cc1ccccc1NC(=O)N1CCCC(c2nc(-c3ccc(C(C)C)cc3)no2)C1 (configuration not stated) | 3 | -6 | -50 | -44 | -12 | 70* | 4 | -24
COc1ccc(-n2nc(C(=O)NCC(=O)N3CCN(Cc4ccccc4)CC3)c3ccccc3c2=O)cc1 | 0 | 1 | 31 | 3 | -23 | 24* | -2 | -7
CC(C)(C)c1ccc(-c2cc(-c3ccccc3O)[nH]n2)cc1 | 2 | -4 | -75 | -72* | -7 | 52* | 60* | 59*
O=C(O)c1ccc(N=NN2CCCCCC2)cc1 | -4 | -13 | -5 | -5 | 7 | 21* | 42* | 12*
CC(NC(=O)C1CCCN1C(=O)OC(C)(C)C)C(=O)OCc1ccccc1 (configuration not stated) | 0 | x | x | x | x | x | x | x
C/C(=N\Nc1ccc(C(=O)O)cc1)c1ccc(S(=O)(=O)NCc2ccco2)cc1 | 1 | 8 | -25 | -17 | -4 | 48* | 20* | 9
O=C(Nc1ccc(F)cc1F)c1ccc2c(c1)OCCO2 | -1 | 33 | 25 | 18 | -1 | 23* | 32* | 12*
COc1ccc(CCNC(=O)c2nnn(-c3ccc4c(c3)OCCO4)c2N)cc1OC | 1 | -4 | -78 | -76* | -4 | 29* | 64* | 66*
CC(=O)c1ccc(NC(=O)CSc2nnc(Cn3cnc4ccccc43)o2)cc1 | -3 | 1 | 4 | -6 | -5 | -2 | x | x
COC(=O)c1ccc(Cn2c(C)c(C(=O)NCc3cccs3)sc2=O)o1 | 1 | x | x | x | x | x | x | x
O=C(COC(=O)c1cccnc1Cl)c1ccc2c(c1)OCCO2 | -3 | 8 | 19 | 5 | -3 | 6 | x | x
SMILES | MPTP block | Platelet DG rel | HSF-1 act | HSF1 inh | dFosB activator | HSP90 refold inh | HSP90 inh confirm | luciferase ctr
COc1ccc(NC(=O)c2ccc(COCC(F)(F)C(F)F)cc2)cc1 | 0 | 9 | 11 | -4 | -3 | 19* | -3 | -8
Cc1ccc2nc(NC(=O)c3ccccn3)sc2c1 | 1 | 29 | -25 | -5 | -12 | 61* | 94* | 88*
O=C(CCCc1ccccc1)Nc1ccc2c(c1)OCCO2 | -2 | -1 | 75* | 36 | -5 | 26* | 32* | 29*
Cc1ccc(NC(C)C(=O)N/N=C/c2ccc([N+](=O)[O-])s2)cc1 (configuration not stated) | -1 | -9 | 32 | 11 | -5 | 35* | -1 | -7
c1c2c(cc3sc(N4CCCCC4)nc13)OCO2 | -2 | 18 | 25 | 12 | -4 | 25* | 59* | 52*
C(=N\Nc1nc(Nc2ccccc2)nc(Nc2ccccc2)n1)/c1ccncc1 | 1 | -4 | 7 | -1 | 14 | 0 | x | x
CCOc1ccc(NC(=O)Nc2nnc(CC)s2)cc1 | 0 | 3 | 15 | 12 | -4 | 18* | -2 | -9
Cc1nc(Nc2nc3ccccc3o2)nc2c1CCC2 | -2 | 17 | 25 | 5 | -3 | 17* | 50* | 43*
Clc1ccc2nc(-c3ccc4c(c3)OCO4)cn2c1 | 0 | 7 | 45 | 7 | -5 | 24* | 73* | 71*
COc1cc(CN2C[C@@H](CO)O[C@@H](n3cnc4c(NCC(C)C)ncnc43)C2)cc(OC)c1OC | -2 | x | x | x | x | x | x | x
O=C(Nc1ccc(Cl)c(Cl)c1)Nc1ccc([N+](=O)[O-])cn1 | 30 | -1 | 15 | -6 | 8 | 5 | x | x
O=c1oc(Nc2ccc(F)cc2)nc2ccccc12 | 1 | 70* | 23 | 12 | -4 | 18* | 9 | -21
O=C(Nc1ccccc1C(=O)Nc1nccs1)c1ccccc1 | -2 | x | x | x | x | x | x | x
COc1ccc(C(O)c2nc(-c3cnc4ccccc4c3)cs2)cc1 (configuration not stated) | 1 | x | x | x | x | x | x | x
Cc1ccc(-c2nnc(Nc3ccccc3)o2)cc1 | 2 | 37 | -25 | -7 | -2 | 36* | 81* | 71*
Cc1nnc(NC(=O)CCC(=O)N2CCN(CCOc3cccc4ccccc34)CC2)s1 | 3 | 2 | 24 | 3 | x | 0 | x | x
Clc1ccc(C2=CSC3=NCCN23)c(Cl)c1 | 1 | -20 | -3 | -1 | 2 | x | x | x
Cc1ccc(C)c(OCCC(=O)OCC(=O)Nc2ccc(Cl)cn2)c1 | 0 | 10 | 7 | -5 | -9 | x | x | x
O=c1/c(=C/c2ccccc2)sc2nnc(-c3cccs3)n12 | 2 | -11 | 64* | 27 | x | 0 | x | x
COc1cc(OC)cc(N(C(=O)c2ccco2)C(C(=O)NC2CCCC2)c2ccc(N3CCOCC3)cc2)c1 (configuration not stated) | -1 | -3 | 21 | 7 | 1 | 3 | x | x
